Results on 17 compounds are retold here after PubChem BioAssay (NCI).

What all share (test): NCI-60 one-dose screen, 48 h (100 = growth as untreated, 0 = no growth, -100 = all killed)
Common to all, as to conditions: 10 µM unless noted

Experiment [1] relates to DU-145 prostate.
Experiment [2] relates to K-562 leukemia.
The subject of experiment [3] is MALME-3M melanoma.
Experiment [4] relates to MDA-MB-231 breast.
In experiment [5] the test system is RXF 393 renal.
Experiment [6] has as its system SF-268 CNS.
Experiment [7] relates to SF-539 CNS.
Experiment [8] has as its system UACC-257 melanoma.
Experiment [9] concerns M14 melanoma.
Experiment [10] deals with HCT-15 colon.
Experiment [11] deals with HT29 colon.
Experiment [12] concerns SNB-75 CNS.
In experiment [13] the test system is SNB-19 CNS.
Experiment [14] relates to U251 CNS.
In experiment [15] the test system is PC-3 prostate.
Experiment [16] has as its system SK-MEL-5 melanoma.
Experiment [17] has as its system LOX IMVI melanoma.
Experiment [18] relates to SK-MEL-28 melanoma.
Experiment [19] concerns SF-295 CNS.
Experiment [20] concerns UACC-62 melanoma.

The panel holds about 83,000 compounds, 20% with a hit somewhere; the sample as a whole holds those more often.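 Cells were grown in 96-well plates and exposed to the test compound at a single concentration for 48 hours; results are reported as percent growth, with values below 10 considered active.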 Unmarked numbers belong to inactive results. Active and inactive are the calls of the source.

Turning to `Cc1cc(=O)[nH]n1-c1cc(Cl)ccc1N`, the growth in [1] is 132%; in experiment [2] it was 99.4%; in [3], 108%; in [4] it was 124%; in experiment [5], 107%; in experiment [6], 116%. The growth in experiment [7] was 102%; in [8], 89.8%; in experiment [9] it was 99.8%; in [10], 92.4%; in experiment [11], 102%; in experiment [12], 88.4%. Besides, the growth is 112% in experiment [13]; 108% in experiment [14]; 106% in experiment [15]; 112% in experiment [16]; 94.7% in experiment [17]; 115% in experiment [18].
For the compound `O=c1[nH]c(=S)[nH]c(=O)n1Cc1cccc2ccccc12`, the growth in experiment [1] is 116%; in experiment [2], 90.1%; in [3] it was 97.3%; in experiment [4], 106%; in experiment [6] it was 107%; in [19] it was 77.4%. Besides, the growth in [7] was 103%; in experiment [9], 104%; in experiment [10] it was 98.3%; in experiment [11], 110%; in [12], 81.8%; in experiment [14], 93.1%. Moreover, the growth in experiment [15] was 92.8%; in [20], 89.7%; in experiment [17], 94.3%; in experiment [18], 103%.
As to `COc1ccc(Nc2nc(NCCNc3ccnc4cc(Cl)ccc34)nc(N3CCOCC3)n2)cc1`, the growth was 67.7% in [1]; 6.77% (active) in experiment [2]; -80.2% (active) in experiment [3]; 25.2% in experiment [4]; 58.3% in experiment [6]; 38.1% in experiment [7]. The growth in [9] was 19.9%; in experiment [10] it was 15.1%; in experiment [11], 4.28% (active); in experiment [12], 38.4%; in [13], 78%; in experiment [14], 48.2%. Besides, the growth in experiment [15] is 43.8%; in experiment [16] it was 48.7%; in experiment [20] it was 74.2%; in experiment [17], 40.2%; in experiment [18] it was -80.7% (active).
With `CCOC(=O)C(CC(c1ccccc1)N1CCCCC1)[N+](=O)[O-]` (stereo unspecified), the growth is 94.4% in experiment [1]; 69.5% in experiment [2]; 62% in [3]; 86.6% in [4]; 100% in experiment [5]; 93% in [6]. Further, the growth in [8] was 89%; in experiment [9], 82.5%; in experiment [10], 74.9%; in experiment [11], 95.4%; in experiment [12], 86%; in [13], 89.5%. Besides, the growth in experiment [14] is 73.7%; in experiment [15] it was 67.2%; in [16] it was 91.2%; in experiment [20] it was 59.9%; in [17], 63.8%; in [18], 98.8%.
`COc1ccc(-c2nc3sc(C)nn3c2-c2nc3cc(C)c(C)cc3[nH]2)cc1`: the growth is 101% in experiment [1]; 97.2% in experiment [2]; 88.3% in [3]; 99.6% in [4]; 99.5% in experiment [5]; 101% in experiment [6]. The growth in [7] was 95%; in experiment [8], 100%; in experiment [9], 103%; in experiment [10] it was 80.6%; in [11] it was 99.2%; in experiment [13], 110%. In addition, the growth was 103% in experiment [14]; 86% in experiment [15]; 93% in [16]; 88.5% in experiment [20]; 94.8% in [17]; 96% in [18].
`CC(C)OC1=C(Cl)C(=O)c2ccccc2C1=O`: the growth in experiment [1] is 119%; in experiment [2] it was 22.8%; in experiment [3], 111%; in experiment [4] it was 85.6%; in experiment [5], 99.6%; in experiment [6], 93.5%. In addition, the growth in [7] was 38.4%; in experiment [8], 89.6%; in experiment [9] it was 97.8%; in experiment [10] it was 51.4%; in experiment [11] it was 113%; in experiment [12], 75.8%. Besides, the growth in experiment [13] is 90.1%; in experiment [14] it was 57.4%; in experiment [15] it was 69.1%; in experiment [16] it was 96.8%; in experiment [17], 86.5%; in experiment [18], 101%.
On to `CC(=O)Nc1ccc(Sc2ccc([N+](=O)[O-])o2)cc1`, for which the growth in experiment [1] is 34.7%; in [2], 17.6%; in [3], -16.5% (active); in experiment [4], 58.6%; in [5], -57.1% (active); in [6], 54.5%. The growth in experiment [7] is 15.3%; in experiment [8] it was -43.4% (active); in experiment [9] it was 12.3%; in experiment [10] it was 2.17% (active); in [12], 58.3%; in [13], 118%. Besides, the growth was 31.9% in experiment [14]; 58.9% in experiment [15]; 59.5% in [16]; 5.12% (active) in experiment [17]; -8.34% (active) in experiment [18].
Take `Clc1nc(-c2ccccn2)nc2sc3c(c12)CCCCCC3`: the growth is 22.6% in experiment [1]; 79.8% in [2]; 94.2% in experiment [3]; 117% in experiment [4]; 94.6% in experiment [6]; 97.3% in experiment [7]. For the same compound, the growth is 86.8% in [9]; 84.2% in experiment [10]; 99.3% in [11]; 85% in [12]; 97.2% in experiment [14]; 92.2% in experiment [15]. Moreover, the growth was 96% in experiment [20], 67.8% in experiment [17] and 89.3% in experiment [18].
As to `N#Cc1ccc(C(F)(F)F)nc1N1CCC(C(=O)Nc2ccc(Cl)cc2)CC1`, the growth in experiment [1] was 86.6%; in experiment [2] it was 49.3%; in experiment [3] it was 94.2%; in [4], 95.7%; in experiment [6], 89%; in experiment [19], 65.5%. Besides, the growth is 100% in experiment [7]; 75.2% in experiment [9]; 43.9% in experiment [10]; 51.5% in experiment [11]; 105% in experiment [12]; 65.3% in experiment [14]. Moreover, the growth is 51% in [15], 43.7% in experiment [17] and 87.2% in experiment [18].
For the compound `Cc1ccc2nc(NC(=O)CSC(=S)N3CCN(C)CC3)sc2c1`, the growth in [1] is 122%; in experiment [2], 106%; in experiment [3], 108%; in [4], 110%; in [5] it was 105%; in [6] it was 112%. Moreover, the growth in [7] was 100%; in experiment [8] it was 89.8%; in [9], 107%; in experiment [10], 102%; in [11], 106%; in [12], 90.8%. Besides, the growth in [13] was 108%; in experiment [14] it was 108%; in experiment [15] it was 95.6%; in experiment [17], -72.3% (active); in experiment [18], 116%.
Regarding `COCCOC1=C(Cl)C(=O)c2ccccc2C1=O`, the growth is 38.7% in experiment [1]; 8.89% (active) in experiment [2]; 96.4% in experiment [3]; 34.8% in [4]; 18.7% in experiment [5]; 24.1% in experiment [6]. For the same compound, the growth was -10.4% (active) in experiment [7]; -17.3% (active) in experiment [8]; 40.1% in experiment [9]; 13% in [10]; 8.63% (active) in experiment [12]; 88.4% in experiment [13]. Also, the growth in experiment [14] is 8.18% (active); in experiment [15], 18.7%; in experiment [16], -7.27% (active); in experiment [17], 22.1%; in [18] it was 13.7%.
Turning to `Oc1ccc(Cl)cc1CNc1nc2ccccc2[nH]1`, the growth is -50.6% (active) in experiment [1]; -50.4% (active) in experiment [2]; -56.4% (active) in experiment [3]; -24.1% (active) in [4]; 51.7% in [5]; -39.7% (active) in [6]. Moreover, the growth in [7] is -50.9% (active); in experiment [8], -63.4% (active); in experiment [9], -49.1% (active); in experiment [10] it was 15.9%; in experiment [11] it was -46% (active); in [12], 70.5%. In addition, the growth is 111% in experiment [13]; -5.5% (active) in [15]; 49% in experiment [16]; -68.1% (active) in experiment [20]; -78.1% (active) in experiment [17]; -82.6% (active) in experiment [18].
Turning to `O=C1C(OCCOc2ccccc2)=C(OCCOc2ccccc2)C(=O)c2ccccc21`, the growth in experiment [1] was 56.7%; in [2], 66.4%; in experiment [3], 54.7%; in experiment [4], 70.5%; in [5], 79.4%; in experiment [6] it was 77.2%. In addition, the growth in experiment [7] was 94.9%; in [8], 14.8%; in experiment [9], 51.4%; in experiment [10], 26.7%; in experiment [11], 107%; in [12] it was 69.4%. Moreover, the growth is 57.6% in [13]; 18.9% in [14]; 44.4% in experiment [15]; 13.6% in experiment [16]; 22.6% in [17]; 93.5% in experiment [18].
For `CC[Si](CC)(CC)OC1[C@@H](O[Si](CC)(CC)CC)[C@@H](CNC(=O)NC)O[C@H]1n1cnc2c(NC(=O)Nc3ccccc3)ncnc21` (stereo partly specified), the growth is 89.3% in experiment [1]; 15.9% in experiment [2]; 63.2% in experiment [3]; 97.4% in experiment [4]; 116% in experiment [5]; 67.5% in [6]. For the same compound, the growth in [19] is 59%; in [7], 99%; in experiment [9], 99.9%; in experiment [10], 86.2%; in [12], 78.1%; in [14], 82.8%. Also, the growth in [15] was 11.2%; in [16] it was 95.1%; in [20], 73%; in experiment [17], 93.7%; in [18] it was 104%.
On to `O=C(Nc1nc2ccccc2[nH]1)C(=O)Nc1nc2ccccc2[nH]1`, for which the growth in experiment [1] is 114%; in experiment [2] it was 94.1%; in [3] it was 91.4%; in [4] it was 91%; in experiment [5], 102%; in experiment [6] it was 102%. The growth in [7] is 95.8%; in experiment [8] it was 101%; in [9] it was 98.8%; in [10], 86.2%; in experiment [11], 107%; in experiment [12] it was 93.4%. Besides, the growth was 101% in experiment [13]; 96.5% in [14]; 85.7% in experiment [15]; 97.5% in experiment [20]; 93.5% in experiment [17]; 107% in experiment [18].
For `CCOC(=O)C1=C(C)N2C(=NC3=C(CCCC/C3=C\c3cc(OC)c(OC)c(OC)c3)C2c2cc(OC)c(OC)c(OC)c2)S1` (stereo unspecified), the growth is 86% in experiment [1]; 31.2% in experiment [2]; 51.8% in experiment [3]; 71.9% in experiment [4]; 80.6% in experiment [6]; 56.5% in experiment [19]. Besides, the growth is 79.9% in experiment [7]; 79% in experiment [9]; 44.8% in experiment [10]; 66.8% in [11]; 49.8% in experiment [15]; 39.9% in [20]. Also, the growth in [17] is 74.1%; in experiment [18], 82.9%.
Turning to `CNc1ccc(Br)cc1-c1n[nH]c(=O)[nH]c1=O`, the growth in [1] is 122%; in experiment [2], 103%; in experiment [3], 110%; in [4], 94.2%; in experiment [6] it was 111%; in experiment [19], 79.6%. For the same compound, the growth in [7] was 103%; in [9], 100%; in experiment [10], 102%; in experiment [12], 77.4%; in [14], 96.2%; in experiment [15] it was 99.5%. The growth in [20] was 105%; in [17], 98.6%; in experiment [18], 107%.
